Results as given in the supplement of paper PMC10849652.
Of roughly 7,900 targets only a part is listed; those with a hit were picked by preference. About 0.6% of all pairs of compound and target were hits. Values without a mark were called inactive.

Tests used:
Assay in all cases: log2 fold change, soluble protein after heating vs DMSO (PISA); higher = thermal stabilisation; K562 cells, 10 uM, 30 min; active = over 0.2 and 3.5 SD of the protein, either way, in both replicates (recomputed)
[1] = compound: CS(=O)(=O)c1ccc(-c2cnc(N)c(C(=O)Nc3ccccc3)n2)cc1
Method in brief: (§1)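 Thermal stability values are relative to control samples and come from duplicates. They are expressed as log2 fold changes. For measurement, K562 cells (2×10^6 cells/mL) received 10 μM compound for 30 min, and aliquots were heated for 3 min over 48°C-58°C, pooled, and extracted at 4°C in PBS with 0.5% NP-40. Soluble protein, the supernatant after 21,000xg for 90 min, was quantified by TMTpro 16plex LC-MS/MS with equalised channel sums.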

[2] = compound: C[C@@H](Oc1cc(-c2cnn(C3CCNCC3)c2)cnc1N)c1c(Cl)ccc(F)c1Cl [crizotinib]
Method in brief: as §1

[3] = compound: C[C@@H]1COCCN1C2=NC(=NC(=C2)C3(CC3)S(=O)(=O)C)C4=C5C=CNC5=CC=C4
Method in brief: as §1

[4] = compound: C[C@H](C1=CC=C(C=C1)C(=O)NC2=C3C=CNC3=NC=C2)N
Method in brief: as §1

[5] = compound: C[C@H](Nc1ncnc2nc[nH]c12)c1cc2cccc(Cl)c2c(=O)n1-c1ccccc1 [duvelisib]
Method in brief: as §1

[6] = compound: Cc1cc(Nc2cc(CN3CCOCC3)c3nc(C)c(Cc4ccc(Cl)cc4F)n3n2)n[nH]1 [gandotinib]
Method in brief: as §1

[7] = compound: Cc1cc(Nc2cc(N3CCN(C)CC3)nc(Sc3ccc(NC(=O)C4CC4)cc3)n2)n[nH]1 [tozasertib]
Method in brief: as §1

[8] = compound: Cc1cc(SCc2sc(-c3ccc(C(F)(F)F)cc3)nc2C)ccc1OCC(=O)O
Method in brief: as §1

[9] = compound: Cc1ccc(-n2nc(C(C)(C)C)cc2NC(=O)Nc2ccc(OCCN3CCOCC3)c3ccccc23)cc1 [doramapimod]
Method in brief: as §1

[10] = compound: Cc1ccc(C(=O)N(CCCN)[C@@H](c2nc3cc(Cl)ccc3c(=O)n2Cc2ccccc2)C(C)C)cc1 [ispinesib]
Method in brief: as §1

Sequence of UniProt Q9BU89 (Q9BU89 whole entry, looked up): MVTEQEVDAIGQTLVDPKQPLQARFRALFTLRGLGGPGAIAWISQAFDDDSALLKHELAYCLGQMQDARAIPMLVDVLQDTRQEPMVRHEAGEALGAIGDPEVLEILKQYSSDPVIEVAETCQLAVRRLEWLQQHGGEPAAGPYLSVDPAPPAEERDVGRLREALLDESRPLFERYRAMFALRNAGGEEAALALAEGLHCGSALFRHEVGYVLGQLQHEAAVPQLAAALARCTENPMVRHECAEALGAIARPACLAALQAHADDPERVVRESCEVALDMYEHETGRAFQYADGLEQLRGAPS
Sequence of UniProt Q9UJU6 (Q9UJU6 whole entry, looked up): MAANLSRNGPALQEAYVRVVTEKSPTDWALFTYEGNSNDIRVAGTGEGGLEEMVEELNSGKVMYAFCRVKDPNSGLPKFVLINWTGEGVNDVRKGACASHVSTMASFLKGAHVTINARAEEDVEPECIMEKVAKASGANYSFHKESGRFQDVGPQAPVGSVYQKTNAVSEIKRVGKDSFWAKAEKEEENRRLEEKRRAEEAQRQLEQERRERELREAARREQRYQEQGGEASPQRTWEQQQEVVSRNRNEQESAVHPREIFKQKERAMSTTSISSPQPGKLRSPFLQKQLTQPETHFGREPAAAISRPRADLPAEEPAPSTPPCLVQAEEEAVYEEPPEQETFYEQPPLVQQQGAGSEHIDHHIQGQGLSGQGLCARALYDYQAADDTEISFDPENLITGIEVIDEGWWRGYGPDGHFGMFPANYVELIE
Sequence of UniProt O75822 (O75822 whole entry, looked up): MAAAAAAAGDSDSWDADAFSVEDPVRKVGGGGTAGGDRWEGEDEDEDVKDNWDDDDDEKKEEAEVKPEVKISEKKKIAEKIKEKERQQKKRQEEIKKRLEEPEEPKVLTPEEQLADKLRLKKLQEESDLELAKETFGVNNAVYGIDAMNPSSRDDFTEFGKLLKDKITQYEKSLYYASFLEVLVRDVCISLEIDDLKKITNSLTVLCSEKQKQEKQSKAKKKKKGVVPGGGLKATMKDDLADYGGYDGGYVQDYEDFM
Sequence of UniProt Q9Y5Q0 (Q9Y5Q0 whole entry, looked up): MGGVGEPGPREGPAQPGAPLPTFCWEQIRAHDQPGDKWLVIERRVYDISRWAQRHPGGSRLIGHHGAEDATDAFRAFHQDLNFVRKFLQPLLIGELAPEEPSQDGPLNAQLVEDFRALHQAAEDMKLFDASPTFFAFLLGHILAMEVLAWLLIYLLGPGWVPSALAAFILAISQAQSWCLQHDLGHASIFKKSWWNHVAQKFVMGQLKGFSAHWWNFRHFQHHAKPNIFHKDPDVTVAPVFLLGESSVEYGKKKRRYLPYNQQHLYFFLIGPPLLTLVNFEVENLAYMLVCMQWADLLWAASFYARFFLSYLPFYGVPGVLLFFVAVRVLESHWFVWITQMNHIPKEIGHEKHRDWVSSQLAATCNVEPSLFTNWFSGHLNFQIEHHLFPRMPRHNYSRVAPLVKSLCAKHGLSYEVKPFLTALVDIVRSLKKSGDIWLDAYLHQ
Sequence of UniProt Q5QP82 (Q5QP82 whole entry, looked up): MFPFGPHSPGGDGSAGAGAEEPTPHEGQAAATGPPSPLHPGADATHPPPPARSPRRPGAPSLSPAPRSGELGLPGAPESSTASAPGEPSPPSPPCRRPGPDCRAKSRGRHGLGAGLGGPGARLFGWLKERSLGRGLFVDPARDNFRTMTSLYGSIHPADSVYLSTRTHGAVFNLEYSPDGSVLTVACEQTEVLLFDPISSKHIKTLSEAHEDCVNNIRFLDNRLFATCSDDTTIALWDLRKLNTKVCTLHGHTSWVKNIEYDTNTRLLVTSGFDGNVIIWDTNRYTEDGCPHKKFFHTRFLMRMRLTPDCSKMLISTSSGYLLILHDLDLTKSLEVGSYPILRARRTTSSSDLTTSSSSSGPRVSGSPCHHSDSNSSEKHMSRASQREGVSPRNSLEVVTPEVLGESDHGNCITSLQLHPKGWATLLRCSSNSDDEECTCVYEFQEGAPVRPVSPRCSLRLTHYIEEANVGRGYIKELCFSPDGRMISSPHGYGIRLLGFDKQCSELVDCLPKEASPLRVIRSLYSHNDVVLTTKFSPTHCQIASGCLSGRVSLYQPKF
Sequence of UniProt Q9NV70 (Q9NV70 whole entry, looked up): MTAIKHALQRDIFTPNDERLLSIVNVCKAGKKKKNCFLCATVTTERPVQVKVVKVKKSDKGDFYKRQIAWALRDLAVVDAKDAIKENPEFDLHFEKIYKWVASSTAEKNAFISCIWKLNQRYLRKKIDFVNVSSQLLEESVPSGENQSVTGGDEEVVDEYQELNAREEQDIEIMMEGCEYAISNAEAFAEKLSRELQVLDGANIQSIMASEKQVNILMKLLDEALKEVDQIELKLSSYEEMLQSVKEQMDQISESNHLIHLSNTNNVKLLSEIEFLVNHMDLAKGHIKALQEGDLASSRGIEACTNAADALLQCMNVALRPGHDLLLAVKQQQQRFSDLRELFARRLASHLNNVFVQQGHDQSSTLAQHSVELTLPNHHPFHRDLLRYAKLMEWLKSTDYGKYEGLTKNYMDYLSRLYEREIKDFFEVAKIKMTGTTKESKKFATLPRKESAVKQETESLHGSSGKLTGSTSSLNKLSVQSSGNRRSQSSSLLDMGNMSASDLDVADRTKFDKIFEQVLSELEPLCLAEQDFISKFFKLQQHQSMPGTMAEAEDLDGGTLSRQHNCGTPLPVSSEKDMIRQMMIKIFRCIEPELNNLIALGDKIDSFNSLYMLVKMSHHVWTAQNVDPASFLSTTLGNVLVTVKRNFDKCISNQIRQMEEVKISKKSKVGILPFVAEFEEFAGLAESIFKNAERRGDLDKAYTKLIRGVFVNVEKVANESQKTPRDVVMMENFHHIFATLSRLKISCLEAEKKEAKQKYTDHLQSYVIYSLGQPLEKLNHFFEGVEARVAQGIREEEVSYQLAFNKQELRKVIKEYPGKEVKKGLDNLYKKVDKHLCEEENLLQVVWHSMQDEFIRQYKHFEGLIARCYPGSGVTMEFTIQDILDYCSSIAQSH
Sequence of UniProt P50402 (P50402 whole entry, looked up): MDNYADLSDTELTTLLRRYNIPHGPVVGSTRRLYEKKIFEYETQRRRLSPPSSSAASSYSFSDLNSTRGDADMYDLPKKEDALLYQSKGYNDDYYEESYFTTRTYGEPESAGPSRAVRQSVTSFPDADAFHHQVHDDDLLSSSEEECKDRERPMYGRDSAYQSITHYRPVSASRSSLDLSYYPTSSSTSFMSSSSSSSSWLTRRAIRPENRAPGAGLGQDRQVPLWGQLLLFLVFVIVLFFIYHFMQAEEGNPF
Sequence of UniProt Q14118 (Q14118 whole entry, looked up): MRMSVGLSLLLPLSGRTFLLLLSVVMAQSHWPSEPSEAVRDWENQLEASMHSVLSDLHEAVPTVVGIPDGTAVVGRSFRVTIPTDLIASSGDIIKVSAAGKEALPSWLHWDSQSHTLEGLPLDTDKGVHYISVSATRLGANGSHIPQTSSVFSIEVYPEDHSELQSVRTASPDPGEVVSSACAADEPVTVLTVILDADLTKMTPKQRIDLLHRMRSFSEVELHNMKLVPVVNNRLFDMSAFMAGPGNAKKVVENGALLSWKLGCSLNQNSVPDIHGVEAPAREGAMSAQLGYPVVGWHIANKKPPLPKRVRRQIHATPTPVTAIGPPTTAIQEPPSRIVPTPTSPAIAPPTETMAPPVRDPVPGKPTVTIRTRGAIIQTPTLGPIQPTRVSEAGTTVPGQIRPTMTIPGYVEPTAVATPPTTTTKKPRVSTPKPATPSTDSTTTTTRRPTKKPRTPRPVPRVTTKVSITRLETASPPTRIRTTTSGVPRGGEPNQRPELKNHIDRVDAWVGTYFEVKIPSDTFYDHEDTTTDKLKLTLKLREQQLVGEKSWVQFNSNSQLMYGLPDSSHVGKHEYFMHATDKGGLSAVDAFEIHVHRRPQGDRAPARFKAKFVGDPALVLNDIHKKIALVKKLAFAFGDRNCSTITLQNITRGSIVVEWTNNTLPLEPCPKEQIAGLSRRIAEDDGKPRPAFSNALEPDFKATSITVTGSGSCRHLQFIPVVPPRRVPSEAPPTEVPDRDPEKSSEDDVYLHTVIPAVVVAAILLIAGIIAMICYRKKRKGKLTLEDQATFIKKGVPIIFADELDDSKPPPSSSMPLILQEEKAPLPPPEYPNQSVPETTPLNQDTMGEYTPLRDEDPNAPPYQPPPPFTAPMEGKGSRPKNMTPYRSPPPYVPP
Sequence of UniProt Q13011 (Q13011 whole entry, looked up): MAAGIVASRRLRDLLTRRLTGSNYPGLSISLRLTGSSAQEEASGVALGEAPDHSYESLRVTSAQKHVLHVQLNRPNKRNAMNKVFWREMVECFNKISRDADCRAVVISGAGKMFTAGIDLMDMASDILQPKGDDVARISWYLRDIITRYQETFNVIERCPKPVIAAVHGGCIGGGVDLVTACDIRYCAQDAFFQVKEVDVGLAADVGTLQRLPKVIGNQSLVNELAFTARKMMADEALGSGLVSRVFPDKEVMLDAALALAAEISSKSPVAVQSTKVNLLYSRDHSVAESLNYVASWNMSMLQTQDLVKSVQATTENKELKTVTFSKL
Sequence of UniProt P09622 (P09622 whole entry, looked up): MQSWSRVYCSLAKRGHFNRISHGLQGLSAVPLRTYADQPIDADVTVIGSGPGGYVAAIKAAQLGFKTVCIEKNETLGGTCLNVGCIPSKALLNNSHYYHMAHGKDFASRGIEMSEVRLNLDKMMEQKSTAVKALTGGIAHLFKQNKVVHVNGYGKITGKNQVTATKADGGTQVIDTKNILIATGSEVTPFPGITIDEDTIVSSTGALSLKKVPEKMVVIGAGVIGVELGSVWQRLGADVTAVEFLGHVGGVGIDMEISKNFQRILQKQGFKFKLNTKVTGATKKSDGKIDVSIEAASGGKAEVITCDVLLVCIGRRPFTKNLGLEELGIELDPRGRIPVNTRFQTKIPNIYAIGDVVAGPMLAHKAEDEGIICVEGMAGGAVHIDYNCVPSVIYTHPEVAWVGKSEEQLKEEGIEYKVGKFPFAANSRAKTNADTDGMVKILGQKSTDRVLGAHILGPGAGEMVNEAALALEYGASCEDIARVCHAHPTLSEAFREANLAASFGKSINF

| Target | log2 fold change [1] | log2 fold change [2] | log2 fold change [3] | log2 fold change [4] | log2 fold change [5] | log2 fold change [6] | log2 fold change [7] | log2 fold change [8] | log2 fold change [9] | log2 fold change [10] |
| --- | --- | --- | --- | --- | --- | --- | --- | --- | --- | --- |
| DHCR7 (UniProt Q9UBM7) | -0.003 | 0.192 | -0.085 | 0.089 | -0.029 | -0.304 | -0.055 | 0.051 | 0.049 | -0.056 |
| DTWD2 (UniProt Q8NBA8) | 0.06 | 0.133 | 0.137 | -0.103 | -0.036 | 0.027 | -0.019 | 0 | 0.009 | -0.092 |
| DOHH (UniProt Q9BU89) | 0.049 | 0.06 | 0.287 | -0.154 | 0.055 | 0.029 | 0.127 | 0.022 | 0.005 | -0.015 |
| EMD (UniProt P50402) | 0.042 | -0.215 (active) | 0.019 | 0.018 | -0.033 | -0.047 | -0.049 | 0.015 | 0.018 | -0.092 |
| FAM3A (UniProt P98173) | 0.01 | -0.071 | 0.07 | 0.01 | 0.006 | 0.014 | -0.025 | -0.075 | 0.009 | -0.065 |
| EIF2S3 (UniProt P41091) | -0.071 | -0.014 | -0.219 (active) | 0.053 | -0.037 | 0.077 | -0.031 | 0.014 | 0.038 | -0.088 |
| FAAP100 (UniProt Q0VG06) | -0.043 | -0.027 | 0.142 | -0.051 | 0.041 | -0.096 | -0.023 | -0.077 | 0.033 | -0.006 |
| DPYSL2 (UniProt Q16555) | 0.034 | 0.025 | -0.09 | 0.023 | 0.33 | -0.015 | -0.012 | 0.082 | 0.069 |  |
| DNAJC19 (UniProt Q96DA6) | 0.008 | -0.073 | 0.055 | -0.089 | 0.004 | 0.011 | 0.007 | -0.017 | -0.011 | -0.069 |
| FAM160B1 (UniProt Q5W0V3) | 0.015 | -0.119 | 0.06 | -0.003 | 0.117 | -0.217 | 0.003 | 0.049 | -0.018 | -0.125 |
| EEF1D isoform 2 (UniProt P29692) | 0.043 | 0.004 | -0.028 | 0.066 | -0.011 | -0.057 | 0.038 | 0.04 | 0.026 | -0.055 |
| CUEDC2 (UniProt Q9H467) | 0.028 | -0.029 | 0.026 | -0.113 | 0.048 | -0.017 | 0.109 | 0.012 | -0.087 | 0.024 |
| EIF3J (UniProt O75822) | -0.024 | -0.012 | 0.009 | -0.035 | 0.048 | -0.157 | 0.038 | 0.005 | -0.022 | 0.099 |
| FADS3 (UniProt Q9Y5Q0) | 0.042 | -0.237 | 0.198 | 0.055 | 0.079 | -0.058 | -0.042 | 0.073 | -0.013 | -0.311 (active) |
| EDC3 (UniProt Q96F86) | 0.002 | -0.237 | -0.439 (active) | -0.014 | -0.14 | -0.023 | -0.025 | 0.066 | 0.05 | -0.121 |
| DLD (UniProt P09622) | -0.068 | -0.023 | 0.019 | -0.042 | 0.016 | -0.02 | -0.009 | 0.014 | -0.016 | -0.083 |
| DTYMK (UniProt P23919) | 0.046 | -0.146 | 0 | -0.022 | 0.094 | -0.217 | -0.109 | -0.009 | -0.025 | 0.032 |
| EXOC1 (UniProt Q9NV70) | -0.036 | -0.336 | -0.007 | 0.174 | -0.013 | -0.179 | -0.016 | 0.067 | 0.138 | -0.472 (active) |
| EDEM2 (UniProt Q9BV94) | 0.036 | 0.024 | -0.119 | 0.163 | -0.074 | -0.081 | -0.015 | 0.111 | 0.065 | -0.04 |
| DDX27 (UniProt Q96GQ7) | -0.039 | -0.037 | -0.064 | 0.37 | -0.145 | 0.073 | -0.12 | 0.071 | 0.135 | 0.004 |
| ECH1 (UniProt Q13011) | 0.025 | -0.086 | 0.068 | -0.011 | 0.04 | -0.195 | 0.434 (active) | -0.008 | -0.023 | -0.208 |
| DAG1 (UniProt Q14118) | 0.037 | 0.119 | 0.132 | 0.032 | 0.116 | -0.006 | -0.084 | -0.032 | -0.001 | -0.001 |
| DDX39A (UniProt O00148) | 0.062 | -0.082 | 0.079 | 0.002 | 0.051 | -0.009 | 0.043 | 0.05 | -0.069 | -0.064 |
| EHD2 (UniProt Q9NZN4) | 0 | -0.068 | 0.077 | -0.008 | 0.048 | -0.028 | -0.003 | 0.002 | 0 | -0.007 |
| DCAF10 (UniProt Q5QP82) | 0.036 | 0.007 | 0.037 | 0.017 | -0.046 | -0.15 | 0.007 | -0.098 | 0.055 | -0.059 |
| E2F4 (UniProt Q16254) | 0.04 | -0.029 | 0.024 | -0.095 | 0.027 | -0.034 | 0.086 | -0.019 | 0.024 | -0.103 |
| DFFB (UniProt O76075) | 0.018 | 0.072 | 0.012 | 0.106 | 0.037 | -0.017 | -0.123 | -0.012 | -0.021 | -0.006 |
| DBNL isoform 3 (UniProt Q9UJU6) | 0.041 | -0.116 | 0.073 | -0.016 | 0.037 | -0.094 | 0.048 | -0.015 | 0.054 | -0.048 |
| ERCC6 (UniProt Q03468) | -0.12 | 0.061 | 0.011 | -0.127 | 0.044 | 0.017 | -0.051 | -0.103 | 0.053 | 0.152 |
| CTSB (UniProt P07858) | 0.048 | -0.508 (active) | 0.057 | -0.042 | 0.016 | 0.006 | -0.006 | 0.015 | -0.014 | -0.403 (active) |
